Reference: PubChem BioAssay AID651789 (National Center for Advancing Translational Sciences (NCATS), 2012)
Results filed as inconclusive are left out. Where a call stands in place of a potency, no number is given. The source made the active and inactive calls. Calls come from the whole dose curve; as a rule, active = well fitted inhibition curve with a large enough effect; inconclusive = small, poorly fitted or top-dose-only effect; inactive = no such curve, though single readings can be large or run the other way.

Assay: Acumen qHTS Assay for Inhibitors of the mTORC1 Signaling Pathway in WT MEF Cells: Hit Validation; note: nearly all actives have a fitted effect of over 60% in size
Settings: Acumen imaging; series mostly up to 37.3 µM
Outline: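 Read-out is immunofluorescent phospho-rpS6 (Ser235/236) normalised to PI-stained cell number, reported as % active cells using a 7.5 nM rapamycin threshold. Cells: WT or Tsc2-/-, p53-/- MEFs, compound-exposed 24 h at 37C; PI count also tracks viability.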
Potency is the fitted concentration of half-maximal effect.

Question: With COc1cc(Cl)c(C)cc1NC(=O)C1CCN(c2nc3ccccc3n3cccc23)CC1 as the molecule, how does the Potency read?
Answer: The Potency was “inactive”.

Question: With COc1ccc(-c2[nH]nc3nc(-c4cc(OC)c(OC)c(OC)c4)cc(C(=O)O)c23)cc1 as the molecule, how does the Potency read?
Answer: Its Potency is “inactive”.

Question: Which Potency does the source give for Cc1cccc(NC(=O)c2c(N)sc3c2CCC(C)C3)c1 (configuration not stated) here?
Answer: The Potency was “inactive”.

Question: With COC(=O)c1ccccc1NC(=O)Cn1c(=O)n(-c2ccc(C)cc2)c(=O)c2ccccc21 as the molecule, how does the Potency read?
Answer: Its Potency is “inactive”.

Question: Which Potency does the source give for CC(C)(C)c1ccc(C(=O)Nc2nnc3n2CCS3)cc1 here?
Answer: Its Potency is 8.26 µM (active).

Question: Which Potency does the source give for CCc1ccc(NC(=O)Cn2nc(C(F)(F)F)c3c2CCCC3)cc1 here?
Answer: The Potency was “inactive”.

Question: Which Potency does the source give for C#Cc1cccc(Nc2ncnc3cc(OCCOC)c(OCCOC)cc23)c1 here?
Answer: The Potency was “inactive”.
